What all share (settings): mRNA level, 48 h; actives raise or lower the signal
Read-out in assay [1]: Insulin-like growth factor-binding protein 1 (IGFBP1), IGFBP1 (gene 3484)
As to the kind of experiment: LTEA_HepaRG_IGFBP1: Life Technologies and Expression Analysis (LTEA) Assay for Insulin-like growth factor-binding protein 1 (IGFBP1) using HepaRG (AID 2283508). In outline:
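Differentiated human HepaRG cells in serum-free induction medium were exposed in duplicate for 48 h to eight concentrations, top 100 uM with half-log dilutions, in 0.5% DMSO. Transcript levels came from qRT-PCR normalised to ACTB, GAPDH and POLR2A, fitted bidirectionally against DMSO.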

Read-out in assay [2]: Interleukin 6 (IL6), IL6 (gene 3569)
As to the kind of experiment: LTEA_HepaRG_IL6: Life Technologies and Expression Analysis (LTEA) Assay for Interleukin 6 (IL6) using HepaRG (AID 2283509). In outline: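 HepaRG cells exposed in duplicate for 48 h to eight half-log concentrations, top 100 uM, in 0.5% DMSO serum-free induction medium. mRNA measured by qRT-PCR, normalized to ACTB, GAPDH and POLR2A. Bidirectional fit versus DMSO.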

Read-out in assay [3]: Interleukin 6 Receptor (IL6R), IL6R (gene 3570)
As to the kind of experiment: LTEA_HepaRG_IL6R: Life Technologies and Expression Analysis (LTEA) Assay for Interleukin 6 Receptor (IL6R) using HepaRG (AID 2283510).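 As to AC50: TaqMan qRT-PCR signal normalized to ACTB GAPDH and POLR2A housekeeping genes.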 In outline: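 Concentration-response in human liver HepaRG cells: eight concentrations from 100 uM downward by half-logs, 48 h exposure, 0.5% DMSO vehicle. IL6R mRNA change measured by qRT-PCR and fitted in both directions relative to vehicle.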

Read-out in assay [4]: Potassium channel subfamily K member 1 (KCNK1), KCNK1 (gene 3775)
As to the kind of experiment: LTEA_HepaRG_KCNK1: Life Technologies and Expression Analysis (LTEA) Assay for Potassium channel subfamily K member 1 (KCNK1) using HepaRG (AID 2283511). In outline: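 Differentiated HepaRG cells, 48 h exposure in serum-free induction medium with 0.5% DMSO; 8 concentrations, half-log from 100 uM, duplicate. KCNK1 mRNA by qRT-PCR, normalized to ACTB, GAPDH, POLR2A; bidirectional fit vs DMSO.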

Read-out in assay [5]: Keratin 19 (KRT19), KRT19 (gene 3880)
As to the kind of experiment: LTEA_HepaRG_KRT19: Life Technologies and Expression Analysis (LTEA) Assay for Keratin 19 (KRT19) using HepaRG (AID 2283512). In outline:
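Differentiated human HepaRG cells, plated 48 h, were exposed in duplicate for 48 h in serum-free induction medium to eight half-log concentrations up to 100 uM in 0.5% DMSO. KRT19 mRNA was quantified by qRT-PCR, normalized to ACTB, GAPDH and POLR2A, and fitted bidirectionally versus DMSO.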

Read-out in assay [6]: JUN Transcription Factor, JUN (gene 3725)
As to the kind of experiment: LTEA_HepaRG_JUN: Life Technologies and Expression Analysis (LTEA) Assay for JUN Transcription Factor using HepaRG (AID 2283513). In outline:
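Human HepaRG liver cells receive test chemicals in 0.5% DMSO for 48 h across an eight-point range topping at 100 uM. Expression changes in JUN are scored in both directions against the DMSO vehicle.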

Read-out in assay [7]: Lipase C (LIPC), LIPC (gene 3990)
As to the kind of experiment: LTEA_HepaRG_LIPC: Life Technologies and Expression Analysis (LTEA) Assay for Lipase C (LIPC) using HepaRG (AID 2283514). In outline:
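HepaRG cells, 48 h after plating, treated in duplicate for 48 h in serum-free induction medium over 8 half-log concentrations from 100 uM, 0.5% DMSO. LIPC mRNA by TaqMan qRT-PCR normalized to ACTB/GAPDH/POLR2A; bidirectional fit versus DMSO.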

Read-out in assay [8]: Lipoprotein lipase (LPL), LPL (gene 4023)
As to the kind of experiment: LTEA_HepaRG_LPL: Life Technologies and Expression Analysis (LTEA) Assay for Lipoprotein lipase (LPL) using HepaRG (AID 2283515). In outline:
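Differentiated HepaRG cells, plated 48 h, then exposed 48 h in serum-free induction medium to 8 concentrations (top 100 uM, half-log steps) in 0.5% DMSO, duplicate. LPL mRNA measured by qRT-PCR, normalized to ACTB, GAPDH and POLR2A.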

Read-out in assay [9]: MicroRNA 122 (MIR122), gene 406906
As to the kind of experiment: LTEA_HepaRG_MIR122: Life Technologies and Expression Analysis (LTEA) Assay for MicroRNA 122 (MIR122) using HepaRG (AID 2283516). Also: the transcript read is the microRNA miR-122. In outline: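 HepaRG, 48 h exposure, 8-pt half-log from 100 uM, 0.5% DMSO; TaqMan qRT-PCR; bidirectional fit vs DMSO.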

Read-out in assay [10]: matrix metalloproteinase-10 (MMP10), MMP10 (gene 4319)
As to the kind of experiment: LTEA_HepaRG_MMP10: Life Technologies and Expression Analysis (LTEA) Assay for matrix metalloproteinase-10 (MMP10) using HepaRG (AID 2283517). In outline:
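Differentiated HepaRG cells in serum-free induction medium exposed 48 h in duplicate to 8-point half-log series up to 100 uM in 0.5% DMSO. mRNA quantified by qRT-PCR, normalised to ACTB, GAPDH, POLR2A; bidirectional fit versus DMSO.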

Read-out in a further assay: MYC, MYC (gene 4609)
As to the kind of experiment: LTEA_HepaRG_MYC: Life Technologies and Expression Analysis (LTEA) Assay for MYC using HepaRG (AID 2283518). In outline:
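Differentiated human HepaRG cells, plated 48 h then switched to serum-free induction medium, were exposed in duplicate for 48 h to 8-point half-log series up to 100 uM in 0.5% DMSO. MYC mRNA measured by qRT-PCR, normalized to ACTB/GAPDH/POLR2A.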

Read-out in assay [11]: matrix metalloproteinase-3 (MMP3), MMP3 (gene 4314)
As to the kind of experiment: LTEA_HepaRG_MMP3: Life Technologies and Expression Analysis (LTEA) Assay for matrix metalloproteinase-3 (MMP3) using HepaRG (AID 2283519). In outline: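 HepaRG cells (~100,000/well) in serum-free induction medium were dosed in duplicate for 48 h with an 8-point half-log series from 100 uM, 0.5% DMSO. MMP3 mRNA was quantified by Fluidigm TaqMan qRT-PCR, normalized to three housekeeping genes.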

Read-out in assay [12]: Paternally Expressed 10 (PEG10), PEG10 (gene 23089)
As to the kind of experiment: LTEA_HepaRG_PEG10: Life Technologies and Expression Analysis (LTEA) Assay for Paternally Expressed 10 (PEG10) using HepaRG (AID 2283520). In outline:
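Chemicals tested on HepaRG cells for 48 h, highest concentration 100 uM. PEG10 expression assessed by qRT-PCR relative to DMSO control.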

Read-out in assay [13]: Nuclear factor NF-kappa-B p105 subunit (Homo sapiens) (UniProt P19838)
As to the kind of experiment: LTEA_HepaRG_NFKB1: Life Technologies and Expression Analysis (LTEA) Assay for Nuclear Factor Kappa B Subunit 1 (NFKB1) using HepaRG (AID 2283521).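 Also: TaqMan qRT-PCR transcript normalised to ACTB GAPDH and POLR2A housekeeping genes.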 In outline: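 Differentiated human HepaRG cells were exposed for 48 h in serum-free induction medium to eight concentrations (top 100 uM, half-log steps, 0.5% DMSO), in duplicate. NFKB1 mRNA was measured by TaqMan qRT-PCR, normalized to ACTB/GAPDH/POLR2A, and fitted bidirectionally against DMSO.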

Read-out in assay [14]: Protein phosphatase 2A (PPP2R4), PTPA (gene 5524)
As to the kind of experiment: LTEA_HepaRG_PPP2R4: Life Technologies and Expression Analysis (LTEA) Assay for Protein phosphatase 2A (PPP2R4) using HepaRG (AID 2283522). In outline: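 Gene-expression endpoint in HepaRG hepatic cells: 48 h treatment across eight half-log concentrations up to 100 uM in 0.5% DMSO. PPP2R4 mRNA by qRT-PCR, normalized to three endogenous control genes.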

Read-out in assay [15]: Phosphatase and tensin (PTEN), PTEN (gene 5728)
As to the kind of experiment: LTEA_HepaRG_PTEN: Life Technologies and Expression Analysis (LTEA) Assay for Phosphatase and tensin (PTEN) using HepaRG (AID 2283523). In outline: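 HepaRG cells, 48 h after plating, exposed in duplicate for 48 h in serum-free induction medium to 8 half-log concentrations up to 100 uM (0.5% DMSO). PTEN mRNA by qRT-PCR, normalized to ACTB, GAPDH, POLR2A; bidirectional fit versus DMSO.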

Read-out in assay [16]: solute carrier (SLC22A1), SLC22A1 (gene 6580)
As to the kind of experiment: LTEA_HepaRG_SLC22A1: Life Technologies and Expression Analysis (LTEA) Assay for solute carrier (SLC22A1) using HepaRG (AID 2283524). In outline:
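Differentiated human HepaRG cells in serum-free induction medium, exposed 48 h in duplicate to 8-point half-log series from 100 µM top in 0.5% DMSO. SLC22A1 mRNA by TaqMan qRT-PCR normalized to ACTB, GAPDH, POLR2A; bidirectional fit versus DMSO.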

Read-out in assay [17]: Pyruvate Dehydrogenase Kinase 4 (PDK4), PDK4 (gene 5166)
As to the kind of experiment: LTEA_HepaRG_PDK4: Life Technologies and Expression Analysis (LTEA) Assay for Pyruvate Dehydrogenase Kinase 4 (PDK4) using HepaRG (AID 2283525). In outline: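 HepaRG cells plated 48 h, then switched to serum-free induction medium and exposed in duplicate for 48 h to 8 half-log concentrations from 100 uM in 0.5% DMSO. PDK4 mRNA measured by qRT-PCR, normalized to ACTB, GAPDH and POLR2A; bidirectional fit versus DMSO.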

Read-out in assay [18]: NAD(P)H dehydrogenase [quinone] 1 (NQO1), NQO1 (gene 1728)
As to the kind of experiment: LTEA_HepaRG_NQO1: Life Technologies and Expression Analysis (LTEA) Assay for NAD(P)H dehydrogenase [quinone] 1 (NQO1) using HepaRG (AID 2283526). In outline:
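Human HepaRG hepatic cells received chemicals for 48 h in serum-free induction medium with 0.5% DMSO, up to 100 uM. Expression was assessed by TaqMan qRT-PCR against housekeeping controls and fitted bidirectionally against DMSO.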

Read-out in assay [19]: Nuclear factor erythroid 2-related factor 2 (Homo sapiens) (UniProt Q16236)
As to the kind of experiment: LTEA_HepaRG_NFE2L2: Life Technologies and Expression Analysis (LTEA) Assay for Nuclear factor erythroid 2-related factor 2 (NFE2L2) Transcription Factor using HepaRG (AID 2283527).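 Also: TaqMan qRT-PCR transcript level normalised to ACTB GAPDH and POLR2A housekeeping genes.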 In outline:
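Differentiated human HepaRG cells, serum-free induction medium, exposed 48 h in duplicate to eight half-log concentrations up to 100 uM in 0.5% DMSO. NFE2L2 mRNA by Fluidigm TaqMan qRT-PCR, normalised to ACTB, GAPDH, POLR2A; bidirectional change versus DMSO.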

For three compounds, outcome and AC50 results are on record in PubChem BioAssay (EPA / NIEHS).

Activity calls are given as the source filed them. The calls were made as follows: active = hit-call score of the fitted dose curve at least 0.9, where 1 is the maximum; inactive = score below 0.9.

Sequence of Nuclear factor NF-kappa-B p105 subunit (Homo sapiens) (P19838 whole entry, looked up): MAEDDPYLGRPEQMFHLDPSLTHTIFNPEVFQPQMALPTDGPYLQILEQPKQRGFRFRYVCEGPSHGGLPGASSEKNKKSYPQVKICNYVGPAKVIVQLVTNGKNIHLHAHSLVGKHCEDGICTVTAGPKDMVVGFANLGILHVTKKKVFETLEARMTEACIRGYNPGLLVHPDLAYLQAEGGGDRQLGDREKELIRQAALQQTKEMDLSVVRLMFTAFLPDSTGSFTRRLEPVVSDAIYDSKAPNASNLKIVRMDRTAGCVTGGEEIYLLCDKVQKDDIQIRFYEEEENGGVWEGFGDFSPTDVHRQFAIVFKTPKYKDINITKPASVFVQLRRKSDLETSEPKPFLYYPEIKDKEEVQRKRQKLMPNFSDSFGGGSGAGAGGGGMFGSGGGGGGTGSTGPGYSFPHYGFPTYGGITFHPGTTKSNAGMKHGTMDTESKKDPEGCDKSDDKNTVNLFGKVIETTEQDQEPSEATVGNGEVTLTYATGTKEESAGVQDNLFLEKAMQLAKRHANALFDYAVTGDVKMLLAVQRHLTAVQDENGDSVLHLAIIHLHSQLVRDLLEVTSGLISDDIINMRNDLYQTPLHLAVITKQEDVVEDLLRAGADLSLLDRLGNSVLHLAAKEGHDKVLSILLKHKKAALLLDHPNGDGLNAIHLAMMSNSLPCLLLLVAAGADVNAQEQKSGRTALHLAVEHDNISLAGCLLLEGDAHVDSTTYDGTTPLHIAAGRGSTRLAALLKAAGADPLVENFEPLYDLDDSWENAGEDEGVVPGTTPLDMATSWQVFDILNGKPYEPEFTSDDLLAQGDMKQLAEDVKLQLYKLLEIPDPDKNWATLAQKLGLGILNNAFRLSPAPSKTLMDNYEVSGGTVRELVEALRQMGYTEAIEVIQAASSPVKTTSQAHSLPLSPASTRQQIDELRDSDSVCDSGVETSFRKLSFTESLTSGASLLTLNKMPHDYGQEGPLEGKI
Sequence of Nuclear factor erythroid 2-related factor 2 (Homo sapiens) (Q16236 whole entry, looked up): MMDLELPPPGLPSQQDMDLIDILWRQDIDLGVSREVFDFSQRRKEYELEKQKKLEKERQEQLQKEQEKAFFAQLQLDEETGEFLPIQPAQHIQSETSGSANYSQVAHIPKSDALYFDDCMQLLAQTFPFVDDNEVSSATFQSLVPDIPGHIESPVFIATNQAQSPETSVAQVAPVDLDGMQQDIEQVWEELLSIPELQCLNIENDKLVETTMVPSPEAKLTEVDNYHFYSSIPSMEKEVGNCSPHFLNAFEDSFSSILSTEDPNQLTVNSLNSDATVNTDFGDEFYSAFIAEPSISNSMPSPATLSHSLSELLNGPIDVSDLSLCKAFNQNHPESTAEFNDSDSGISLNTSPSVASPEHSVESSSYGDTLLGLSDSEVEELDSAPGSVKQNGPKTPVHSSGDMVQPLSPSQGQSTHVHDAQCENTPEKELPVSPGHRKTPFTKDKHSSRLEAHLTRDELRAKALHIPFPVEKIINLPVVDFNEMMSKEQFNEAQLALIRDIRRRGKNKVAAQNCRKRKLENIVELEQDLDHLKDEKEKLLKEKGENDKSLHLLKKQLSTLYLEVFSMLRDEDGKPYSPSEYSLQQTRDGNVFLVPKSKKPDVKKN

Turning to `CN(C)CCO`, the result in assay [1], in [2], in assay [3], in [4], in [5] and in assay [6] was inactive. Moreover, the outcome in [7] is “inactive”; in assay [8], “inactive”; in [9], “inactive”; in assay [10] it was “inactive”; in the assay with MYC, MYC (gene 4609) it was “inactive”; in [11], “inactive”. Moreover, the outcome in assay [12], in assay [13], in [14], in [15], in assay [16] and in assay [17] was inactive. Besides, the compound was classed as inactive in assay [18].

Take `Oc1ccc(C(c2ccc(O)cc2)(C(F)(F)F)C(F)(F)F)cc1`: the concentration at half-maximal activity (AC50) in [1] is 75.9 µM (active); in assay [2], 91.8 µM (active); in assay [3], 89.2 µM (active); in assay [6], 92.4 µM (active); in assay [8], 79.3 µM (active); in assay [10], 82.7 µM (active). The AC50 in the assay with MYC, MYC (gene 4609) was 77.5 µM (active); in assay [11], 76.6 µM (active); in assay [14] it was 89 µM (active); in assay [16] it was 71.9 µM (active); in assay [18] it was 78.9 µM (active). The compound was called inactive in [4], in [5], in assay [7], in assay [9], in [12] and in assay [13]. Further, the result in assay [15], in [17] and in assay [19] was inactive.

As to `Cc1ccc(O)c(C)c1`, the outcome in assay [1], in assay [2], in [3], in assay [4], in assay [5] and in [6] was inactive. In addition, the outcome in assay [7] was “inactive”; in [8], “inactive”; in assay [9], “inactive”; in [10] it was “inactive”; with MYC, MYC (gene 4609) it was “inactive”; in assay [11], “inactive”. The compound was classed as inactive in [12], in assay [13], in assay [14], in assay [15], in [16] and in assay [17]. For the same compound, the call in [18] and in assay [19] was inactive.
